# Results taken from PubChem BioAssay (EPA / NIEHS).
# Inconclusive results are not listed. More than one record can exist for a structure, and the calls need not agree. Calls of active or inactive are those of the source. How the source made its calls, unless noted: active means hit-call score of the fitted dose curve at least 0.9, where 1 is the maximum; inconclusive means response in the unintended direction; inactive means score below 0.9.
# Columns and labels:
# [1] = CCTE_Mundy_HCI_iCellGluta_NOG_NeuriteLength: CCTE's Neurite Outgrowth Assay in iCellGluta cells for Neurite Length, Mundy Lab (AID 2284318)
# In short: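 Automated high-content imaging of betaIII-tubulin (Alexa Fluor-488) and Hoechst-stained cells gave neurite length, normalized to the DMSO baseline.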
# [2] = CCTE_Mundy_HCI_iCellGluta_NOG_NeuronCount: CCTE's Neurite Outgrowth Assay in iCellGluta cells for Neuron Count, Mundy Lab (AID 2284340);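 further: cells fixed about 48 h after compound addition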
# In short: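 Neuron count read by automated high-content imaging of Hoechst 33342 and betaIII-tubulin/Alexa Fluor-488 labelling in human iPSC glutamatergic neurons. Activity fitted relative to DMSO.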
# [3] = CCTE_Mundy_HCI_iCellGluta_NOG_NeuriteCount: CCTE's Neurite Outgrowth Assay in iCellGluta cells for Neurite Count, Mundy Lab (AID 2284342);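 further: chemical exposure about 48 hours starting 2 hours after plating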
# SERPINA7 (gene 6906) = assay: CCTE_GLTED_hTBG: CCTE's human Thyroxine-binding Globulin (TBG) Inhibition Assay, Great Lakes Toxicology and Ecology Division (GLTED) Lab (AID 2284343);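 further: active chemicals lower fluorescence versus DMSO baseline by displacing probe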
# In short: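 Measures how far test chemicals displace ANSA bound to purified human TBG. The read-out is fluorescence at 380 nm excitation and 475 nm emission, taken after 2 h of incubation.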
# [4] = VALA_MIGHUV2_WoundArea: VALA Sciences human Umbilical Vein Endothelial Cell Migration (MIGHUV) Assay, Area of Scratch Wound after Recovery (AID 2284316)
# In short: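 HUVEC seeded at 9000 cells/well, scratched after 24 h; test chemical added within 30 min, 6-point concentration response in triplicate (0.1% DMSO vehicle). After 24 h wound recovery, cells fixed and Hoechst-stained nuclei in wound area imaged; Cytochalasin D reference control.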
# [5] = VALA_TUBHUV_Antagonist_TubuleLength: VALA Sciences human Umbilical Vein Endothelial Tubule Formation (TUBHUV) Antagonism Assay (AID 2284325)
# In short: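 HUVEC–HDF co-culture (1:3) pre-grown 3 days with 10 ng/ml VEGF, then 3 days with compound plus VEGF. Fixed, nuclear and CD31 stained; total tubule length by imaging versus 0.1% DMSO; suramin 100 uM positive control.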
# [6] = VALA_MIGHUV1_ScratchOnly_CellCount: Viability Assessment in the VALA Sciences human Umbilical Vein Endothelial Cell Migration (MIGHUV) Assay, Scratch Wound Inhibited Recovery (AID 2284327)
# In short: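 HUVEC scratched after 24 h culture, chemical added within 30 min at 6 concentrations in triplicate (0.1% DMSO vehicle). After 24 h recovery, fixed cells were counted by Hoechst nuclear imaging in the wound area.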
# [7] = VALA_TUBIPS_Antagonist_CellCount: Viability Assessment in the VALA Sciences human iPS-derived Endothelial Tubule Formation (TUBIPS) Antagonism Assay (AID 2284335)
# [8] = VALA_MIGHUV1_ScratchOnly_WoundArea: VALA Sciences human Umbilical Vein Endothelial Cell Migration (MIGHUV) Assay, Area of Scratch Wound Inhibited Recovery (AID 2284336)
# In short: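 HUVEC monolayers (9000 cells/well) were scratched after 24 h, dosed within 30 min (six concentrations, triplicate, 0.1% DMSO), allowed 24 h recovery, then fixed. Hoechst-stained nuclei in the wound imaged; cytochalasin D as reference.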
# [9] = VALA_TUBHUV_Agonist_TubuleLength: VALA Sciences human Umbilical Vein Endothelial Tubule Formation (TUBHUV) Agonism Assay (AID 2284337)
# In short: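 HUVEC co-cultured with fibroblasts (1:3) 3 days in 10 ng/ml VEGF, then 3 days with compound plus VEGF; 0.1 % DMSO neutral control. Fixed, nuclear and CD31 stained; tubule length by fluorescence imaging.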
# [10] = VALA_TUBIPS_Agonist_CellCount: Viability Assessment in the VALA Sciences human iPS-derived Endothelial Tubule Formation (TUBIPS) Agonism Assay (AID 2284338)
# [11] = CCTE_Deisenroth_5AR_NBTE_donor: CCTE's 5alpha-reductase NanoBRET Target Engagement Assay […], Deisenroth Lab (AID 2284319; active means hit-call score of the fitted dose curve at least 0.9, where 1 is the maximum; inactive means score below 0.9); conditions: actives raise or lower the signal
# In short: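 HEK293T cells transiently expressing SRD5A2-NanoLuc, exposed 5 h to chemicals (8 points, 10 nM - 29.9 uM), with testosterone tracer for the final 2 h. Donor luminescence at 460 nm read after Nano-Glo substrate plus extracellular NanoLuc inhibitor; bidirectional fit versus DMSO.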
# [12] = CCTE_Deisenroth_5AR_NBTE_acceptor: CCTE's 5alpha-reductase NanoBRET Target Engagement Assay - Autofluorescence Screen, Deisenroth Lab (AID 2284321; active means hit-call score of the fitted dose curve at least 0.9, where 1 is the maximum; inactive means score below 0.9;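 further: compound fluorescence in the acceptor channel under 460 nm excitation flags autofluorescence artifacts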); conditions: actives raise or lower the signal
# In short: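 Acceptor fluorescence intensity was read as an artifact-detection endpoint. Test chemicals at an assumed nominal 100 uM were excited at 460 nm across three independent runs. Activity was fitted bidirectionally against DMSO.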
# SRD5A2 (gene 6716) = assay: CCTE_Deisenroth_5AR_NBTE_ratio: CCTE's 5alpha-reductase NanoBRET Target Engagement Assay - Ratio, Deisenroth Lab (AID 2284322; active means hit-call score of the fitted dose curve at least 0.9, where 1 is the maximum; inactive means score below 0.9); conditions: actives raise or lower the signal
# In short: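 Reverse-transfect HEK293T with pNLF1-C-SRD5A2, express 20 h. Pre-incubate cells with chemical 3 h (8-point series, 10 nM - 29.9 uM, duplicate). Add testosterone tracer, 2 h more. Add substrate/inhibitor, read donor and acceptor emission.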
# [13] = TAMU_PeakParms_SingleDonor1434_Asystole: Texas A&M University (TAMU) 1.5-hr Human Induced Pluripotent Stem Cell (iPSC)-derived Cardiomyocytes Calcium (Ca+2) Flux Assay for Cardiotoxicity: Asystole (quiescence of beating) (AID 2284328)
# In short: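 Average Ca2+-flux peak frequency (beats/s) was recorded in single-donor iPSC-derived cardiomyocytes after 90 min exposure (0.2–100 uM final, 0.5% DMSO). Asystole POD set as EC95 against DMSO, no preprocessing.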
# [14] = IUF_NPC1_cytotoxicity_72hr: Cytotoxicity Assessment at 72 hours in the Leibniz Research Institute for Environmental Medicine (IUF) Neural Progenitor Cell Proliferation Assay (NPC1) (AID 2284332);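 further: rising LDH signal means more cytotoxicity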
# In short: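 hNPC spheres (fetal brain, gestational week 16-19) grown under proliferative EGF/FGF conditions, pH 7.2-7.6, were treated continuously for 72 h. Cytotoxicity came from LDH-coupled resazurin fluorescence in each well's supernatant.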
# TTR (gene 7276) = assay: CCTE_GLTED_hTTR_0.5uM: CCTE's human Transthyretin (hTTR) Inhibition Assay, with 0.5uM TTR, Great Lakes Toxicology and Ecology Division (GLTED) Lab (AID 2284320; active means hit-call score of the fitted dose curve at least 0.9, where 1 is the maximum; inactive means score below 0.9)
# In short: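 Cell-free displacement assay in which human TTR at 0.5 uM was incubated with test chemical for 2 h. Displacement of the ANSA probe was read by fluorescence at 380 nm excitation/475 nm emission. Loss of signal was fitted in the positive direction versus DMSO.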
# [15] = CCTE_Deisenroth_H295R-HTRF_384WELL_ESTRADIOL: CCTE's H295R-HTRF Assay Evaluation of Estradiol Concentration, Deisenroth Lab (AID 2284361; active means hit-call score of the fitted dose curve at least 0.9, where 1 is the maximum; inactive means score below 0.9); conditions: actives raise or lower the signal
# In short: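 H295R cells exposed 48 h to chemicals at 0.001 - 100 uM final (nine points, triplicate); estradiol in conditioned medium measured by HTRF immunoassay, fitted bidirectionally versus DMSO. Viability by CellTiter-Glo on same plates.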
# [16] = CCTE_Deisenroth_H295R-HTRF_384WELL_TESTOSTERONE: CCTE's H295R-HTRF Assay Evaluation of Testosterone Concentration, Deisenroth Lab (AID 2284373; active means hit-call score of the fitted dose curve at least 0.9, where 1 is the maximum; inactive means score below 0.9); conditions: actives raise or lower the signal
# In short: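 H295R cells were acclimated 24 h, then exposed 48 h to nine concentrations (0.001–100 uM final) in technical triplicate, n=5. Testosterone in conditioned medium was measured by HTRF (em 620/665 nm). Fitting was bidirectional versus DMSO; CellTiter-Glo viability ran on the same plates.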
# IYD (gene 389434) = assay: CCTE_GLTED_hIYD: CCTE's human Iodotyrosine Deiodinase (xIYD) Inhibition Assay, Great Lakes Toxicology and Ecology Division (GLTED) Lab (AID 2284317);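 further: cell-free human IYD enzyme made in baculovirus insect cells; iodide freed from monoiodotyrosine measured by cerium arsenite color change at 420 nm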
# In short: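 First, recombinant human IYD (baculovirus-insect cells), MIT and chemical incubated 3 h. Next, iodide isolated on Dowex. Finally, Sandell-Kolthoff rate read at 420 nm, with platewise normalization to MNT and solvent controls.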
compound,measurement,setting,value
CC(C)COC(=O)c1ccccc1C(=O)OCC(C)C,outcome,[1],inactive
same,outcome,[2],inactive
same,outcome,[3],inactive
same,AC50,SERPINA7 (gene 6906),16.1 µM (active)
Nc1ccc(Oc2ccc(N)cc2)cc1,AC50,SERPINA7 (gene 6906),25.3 µM (active)
CO[C@@H]1[C@H](OC(=O)NC(=O)CCl)CC[C@]2(CO2)[C@H]1[C@@]1(C)O[C@@H]1CC=C(C)C,outcome,[4],inactive
same,outcome,[5],inactive
same,outcome,[6],inactive
same,outcome,[7],inactive
same,outcome,[8],inactive
same,outcome,[9],inactive
same,AC50,[10],0.168 µM (active)
same,outcome,[10],inactive
CCCCCCCCn1sccc1=O,AC50,[11],72.7 µM (active)
same,AC50,[12],73.2 µM (active)
same,AC50,SRD5A2 (gene 6716),71.1 µM (active)
same,outcome,[13],inactive
Cc1cc(N=Nc2ccccc2C)ccc1N,AC50,[11],40.6 µM (active)
same,AC50,[12],38.4 µM (active)
same,AC50,SRD5A2 (gene 6716),50 µM (active)
same,AC50,SERPINA7 (gene 6906),4.38 µM (active)
CCCCCOC(=O)c1ccccc1C(=O)OCCCCC,AC50,SERPINA7 (gene 6906),7.46 µM (active)
CNC(=O)Oc1cccc2c1OC(C)(C)C2,AC50,[1],49.6 µM (active)
same,outcome,[14],inactive
same,outcome,[2],inactive
same,outcome,[3],inactive
c1ccc(N=Nc2ccccc2)cc1,outcome,[13],inactive
same,AC50,SERPINA7 (gene 6906),50 µM (active)
O=C(Nc1ccccc1)c1ccccc1I,AC50,SERPINA7 (gene 6906),15.7 µM (active)
CCNS(=O)(=O)C(F)(F)C(F)(F)C(F)(F)C(F)(F)C(F)(F)C(F)(F)C(F)(F)C(F)(F)F,AC50,TTR (gene 7276),1.54 µM (active)
COc1cc(C=O)cc2c1[C@H](COC(N)=O)[C@]1(OC(C)=O)ON2C[C@H]2[C@@H]1N2C(C)=O,outcome,[11],inactive
same,outcome,[12],inactive
same,outcome,SRD5A2 (gene 6716),inactive
CN(C)[C@@H]1C(=O)C(C(N)=O)=C(O)[C@@]2(O)C(=O)C3=C(O)c4c(O)cccc4[C@@](C)(O)[C@H]3C[C@@H]12,AC50,[1],23.3 µM (active)
same,outcome,[2],inactive
same,outcome,[3],inactive
CS(=O)(=O)NC(=O)c1cc(Oc2ccc(C(F)(F)F)cc2Cl)ccc1[N+](=O)[O-],AC50,SERPINA7 (gene 6906),16.1 µM (active)
OCCOCCO,outcome,[14],inactive
c1ccc(NNc2ccccc2)cc1,AC50,SERPINA7 (gene 6906),39.1 µM (active)
[O-][Cl+]O,AC50,[1],24 µM (active)
same,outcome,[14],inactive
same,outcome,[2],inactive
same,outcome,[3],inactive
CCCCOC(=O)c1ccccc1C(=O)OCc1ccccc1,outcome,[1],inactive
same,outcome,[14],inactive
same,outcome,[2],inactive
same,outcome,[3],inactive
same,AC50,SERPINA7 (gene 6906),2.23 µM (active)
c1ccc2c(c1)-c1cccc3cccc-2c13,outcome,[11],inactive
same,outcome,[12],inactive
same,outcome,SRD5A2 (gene 6716),inactive
COC(=O)Nc1nc2ccccc2[nH]1,outcome,[1],inactive
same,outcome,[14],inactive
same,outcome,[2],inactive
same,outcome,[3],inactive
O=[N+]([O-])c1ccc(Oc2ccc(Cl)cc2Cl)cc1,AC50,SERPINA7 (gene 6906),5.39 µM (active)
same,outcome,[15],inactive
same,outcome,[16],inactive
CC(C)(C)C(O)(CCc1ccc(Cl)cc1)Cn1cncn1 (stereo not drawn),outcome,[13],inactive
same,outcome,[14],inactive
same,AC50,SERPINA7 (gene 6906),26.9 µM (active)
same,outcome,[15],inactive
same,AC50,[16],2 µM (active)
CCC[CH2][Sn]([Cl])([CH2]CCC)[CH2]CCC,AC50,[1],0.163 µM (active)
same,AC50,[11],4.88 µM (active)
same,AC50,[12],4.25 µM (active)
same,AC50,SRD5A2 (gene 6716),16.8 µM (active)
same,AC50,[14],0.637 µM (active)
same,AC50,[2],0.257 µM (active)
same,AC50,[3],0.183 µM (active)
Clc1ccc(Cl)c(Cl)c1,outcome,[8],inactive
Nc1ccc([N+](=O)[O-])cc1,AC50,SERPINA7 (gene 6906),41.4 µM (active)
Nc1ccc(N=Nc2ccccc2)cc1,AC50,[11],23.8 µM (active)
same,outcome,[12],inactive
same,AC50,SRD5A2 (gene 6716),50 µM (active)
same,AC50,SERPINA7 (gene 6906),20.9 µM (active)
Nc1cc(Cl)cc(C(=O)O)c1Cl,outcome,SERPINA7 (gene 6906),inactive
CC(C)(O)c1cnn2c(-c3ccc(F)c(-c4c(F)cccc4C#N)c3)cnc2n1,outcome,[11],inactive
same,outcome,[12],inactive
same,AC50,SRD5A2 (gene 6716),13.5 µM (active)
[Cl-].[Cl-].[Hg+2],AC50,[11],74.8 µM (active)
same,AC50,[12],73.3 µM (active)
same,AC50,SRD5A2 (gene 6716),75.4 µM (active)
same,AC50,SERPINA7 (gene 6906),27.6 µM (active)
Oc1ccc2ccc3cccc4ccc1c2c34,outcome,[5],inactive
same,outcome,[7],inactive
same,outcome,[9],inactive
same,outcome,[10],inactive
COP(=S)(OC)SCN1C(=O)c2ccccc2C1=O,AC50,[1],92.2 µM (active)
same,outcome,[14],inactive
same,AC50,[2],80.7 µM (active)
same,AC50,[3],83.8 µM (active)
same,AC50,SERPINA7 (gene 6906),37.5 µM (active)
O=P(OCCCl)(OCCCl)OCCCl,outcome,[5],inactive
same,outcome,[14],inactive
same,outcome,[7],inactive
same,outcome,[8],inactive
same,outcome,[9],inactive
ClC1=C(Cl)[C@]2(Cl)[C@H]3[C@H]([C@@H]4C=C[C@H]3C4)[C@@]1(Cl)C2(Cl)Cl,outcome,[13],inactive
Clc1ccc(C(c2ccc(Cl)cc2)C(Cl)(Cl)Cl)cc1,AC50,IYD (gene 389434),35.2 µM (active)
same,outcome,[13],inactive
Brc1ccc(Oc2ccccc2)cc1,AC50,SERPINA7 (gene 6906),45.4 µM (active)
C[C@]12C=CC3=C4CCC(=O)C=C4CC[C@H]3[C@@H]1CC[C@@H]2O,outcome,[11],inactive
same,outcome,[12],inactive
same,outcome,SRD5A2 (gene 6716),inactive
Cc1ccc(N)c(N)c1,outcome,[11],inactive
same,AC50,[12],50 µM (active)
same,AC50,SRD5A2 (gene 6716),22.7 µM (active)
